Screening results deposited in PubChem by several laboratories.
CYP2C9 activ – CYP2C9 (human) activation; recombinant CYP2C9, luciferin-H conversion, luminescence; active compounds read high; factor 1 = untreated enzyme, 0 = blocked; activation factor at 5 µM; 1.4% of 96,000 active; AID 1024;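 active means activation factor of 2 or more for CYP2C9 at a 5 µM dose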;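 further: 0 = sulfaphenazole-blocked wells and 1 = vehicle-only wells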
Target sequence (P11712 whole entry, looked up): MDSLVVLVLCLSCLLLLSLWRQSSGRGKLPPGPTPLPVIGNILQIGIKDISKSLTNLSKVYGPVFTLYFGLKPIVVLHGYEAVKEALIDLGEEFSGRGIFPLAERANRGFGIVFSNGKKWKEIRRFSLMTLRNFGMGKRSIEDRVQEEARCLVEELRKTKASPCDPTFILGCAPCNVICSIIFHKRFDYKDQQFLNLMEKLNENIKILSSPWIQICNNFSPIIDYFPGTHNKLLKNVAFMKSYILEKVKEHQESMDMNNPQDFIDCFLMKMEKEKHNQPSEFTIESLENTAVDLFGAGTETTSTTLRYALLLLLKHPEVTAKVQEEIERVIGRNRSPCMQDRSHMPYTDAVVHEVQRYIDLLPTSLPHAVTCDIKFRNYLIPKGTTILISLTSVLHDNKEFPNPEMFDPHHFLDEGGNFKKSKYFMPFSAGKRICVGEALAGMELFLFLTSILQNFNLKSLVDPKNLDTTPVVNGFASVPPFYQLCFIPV
Cav3 T inh – inhibitors of human Cav3.2 T-type calcium channel. 4% of 100,000 active. B-score at 10 µM. Cav3.2-expressing cells, Fluo-4 calcium fluorescence FDSS; active compounds read low;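 active means single-dose well whose peak fluorescence ratio is a statistical outlier from its plate by either plate-standardised score or position-corrected B-score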
CYP2C19 act – cytochrome P450 2C19 (human) activation; activation factor at 5 µM; P33261; recombinant CYP2C19, luciferin-H EGE luminescence; active compounds read high; 0 = fully inhibited enzyme, 1 = untreated enzyme; AID 1025; 96,000 tested, under 10 active;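 active means activation factor of at least 2 at 5 µM in the primary screen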;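 further: 0 = wells with 2.5 mM tranylcypromine and 1 = vehicle-only wells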
CYP2C9 inh – human CYP2C9 inhibition; P11712; CYP2C9 Supersomes, luciferin-H conversion, luminescence; inhibition, % at 5 µM; 20% of 96,000 active; AID 777;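 active means blocking of liver enzyme CYP2C9 beyond about 50% at 5 µM, limit read from the data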
CYP2C19 inh – human CYP2C19 inhibition. AID 778. inhibition, % at 5 µM. 21% of 96,000 active. P33261. CYP2C19 Supersomes, luciferin-H EGE luminescence, 30 min;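 active means CYP2C19 inhibition above a set limit at 5 µM in the primary screen, cut at about 50% in these data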;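 further: plate controls were negative control wells for no effect and 2.5 mM tranylcypromine positive control for full effect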
* marks the source's active call; other numbers are inactive results; x = no result shown. This is a sample that favours compounds with a hit; in the whole collection about 27% have one here.

SMILES | CYP2C9 activ | Cav3 T inh | CYP2C19 act | CYP2C9 inh | CYP2C19 inh
COc1ccc(/C=C/C(=O)c2ccc(OC)cc2OC)c(OC)c1 | x | -2.21 | x | x | x
COC(=O)c1cn(CCOc2ccccc2)c2ccccc12 | 0 | x | 0 | 97.2* | 96.2*
Cc1occc1-c1nnc(SCC(=O)N(C)C)o1 | 0.9 | 0.351 | 0.9 | 9.0 | 8.4
CC(C(=O)Nc1ccc2nccnc2c1)N1C(=O)C2C3C=CC(C3)C2C1=O (stereo not drawn) | 1 | 0.683 | 1.1 | 3.6 | -9.9
Cc1ccc(NC(=S)NCC2CCCO2)cc1 (stereo not drawn) | 1.1 | 0.601 | 0.8 | -13.9 | 22.7
COc1cc(C(=O)NCc2cccc3ccccc23)cc(Cl)c1OC | 1.3 | -2.42 | 0.4 | -30.4 | 61.5*
Cc1ccc2c(c1)c1nc3ccccc3nc1n2CCN1CCOCC1 | 0.6 | -0.0996 | 0.8 | 39.5 | 23.7
O=C(Nc1ccc(N2CCOCC2)cc1)Nc1ccc2nc(-c3ccco3)c(-c3ccco3)nc2c1 | x | -0.00471 | x | x | x
Cc1ccc(Oc2ccc(-c3nc(N)nc(N)n3)cc2)cc1 | 0.9 | 0.478 | 0.9 | 7.0 | 5.7
CC(C)Nc1ccc(C(CC(N)=O)NC(=O)Cc2ccc(Br)cc2)cc1[N+](=O)[O-] (stereo not drawn) | x | -0.653 | x | x | x
CC1(C)CC(=O)C(/C=N/n2c(C(F)(F)F)nc3ccccc3c2=O)=C(O)C1 | 0.7 | 0.282 | 1.1 | 29.6 | -8.8
Cc1cc(Nc2cnc3ccccc3n2)n(-c2ccccc2)n1 | 0.3 | -4.62* | 0.3 | 72.5* | 69.0*
Nc1ncnc2c1ncn2[C@@H]1O[C@H](CO)C[C@@H]1O | x | -3.42 | x | x | x
COC(=O)c1nn(-c2ccc(OC)cc2)c(=O)cc1Oc1cccc(Cl)c1 | 1 | -0.187 | 0.9 | 0.5 | 12.3
COc1cccc(OC)c1C(=O)N1CCN(Cc2ccccc2C(F)(F)F)CC1 | 0.1 | -2.65 | 0.1 | 90.9* | 93.5*
CCCCn1c(C)cc(C)c(S(=O)(=O)c2ccccc2C)c1=O | 0.6 | -2.86 | 0.5 | 40.6 | 53.3*
CCC(C)[C@H](NC(=O)Nc1ccc(C(C)=O)cc1)C(=O)OC (stereo partly drawn) | 1.1 | 1.11 | 1 | -7.1 | 4.0
COc1ccc(CNC(=O)/C=C/c2cc([N+](=O)[O-])ccc2OC(F)F)cc1OC | 2.1* | -0.175 | 0.7 | -107.9 | 28.7
CCc1ccccc1NC(=S)N1CCC(C(=O)c2ccc(F)cc2)CC1 | 0.8 | -2.64 | 0.6 | 20.6 | 35.3
OCOCCCn1c(C2CCCN2c2nc(-c3ccc(F)cc3)cs2)nc2cc(Cl)c(N3CCCCC3)cc21 (stereo not drawn) | x | -1.75 | x | x | x
C#CCSc1nnc(C)c(C)n1 | x | 0.421 | x | x | x
Cc1cc(NC(=O)CSc2nc3ccccc3s2)no1 | 0.7 | -0.453 | 0.7 | 25.7 | 34.0
CCc1nc(SCCO)c2oc3ccccc3c2n1 | 0.3 | -0.641 | 0.5 | 65.8* | 51.0*
CCOCCCn1c(=NC(=O)c2cccnc2)c(C(=O)OCC)cc2c(=O)n3ccccc3nc21 | 0.8 | 4.21* | 1 | 16.4 | 2.6
Cn1cc(Br)c(C(=O)NNC(=O)c2cccc(Br)c2)n1 | 1.9 | x | 1.1 | -87.4 | -10.4
SMILES | CYP2C9 activ | Cav3 T inh | CYP2C19 act | CYP2C9 inh | CYP2C19 inh
O=C(COc1ccc(Cl)cc1Cl)NCCCN1CCOCC1 | 0.8 | 0.518 | 0.8 | 22.0 | 19.2
C/C(CC1(O)C(=O)N(Cc2ccccc2)c2ccccc21)=N\O (stereo not drawn) | 0.9 | 0.792 | 0.5 | 8.0 | 50.3*
COc1ccc2cc(-c3csc(-c4cccnc4)n3)ccc2c1 | 1 | -0.249 | 0.2 | 2.4 | 75.4*
COc1cc(/C=C(/C(=O)c2cccs2)c2nc3ccccc3[nH]2)ccc1O | 0.5 | -2.28 | 0.8 | 54.9* | 23.1
CCn1c2ccccc2c2nnc(SCC(=O)Nc3c(C)n(C)n(-c4ccccc4)c3=O)nc21 | 1.1 | 2.27 | 0.8 | -7.4 | 16.4
CCc1ccc(N2CC(C(=O)Nc3ccc(C)c(S(=O)(=O)N4CCOCC4)c3)CC2=O)cc1 (stereo not drawn) | 0 | -3.65 | 0.1 | 99.9* | 89.8*
CCc1nc(SCc2nc3ccccc3[nH]2)c2oc3ccccc3c2n1 | 0 | -1.65 | 0 | 98.4* | 99.9*
CNC(=O)c1sc(-c2ccccc2)nc1C | 1.1 | 0.328 | 0.8 | -8.9 | 16.3
CCN(CC)C(=O)CSC(=Nc1ccccc1F)NC#N | 0.6 | 1.29 | 0.6 | 36.2 | 43.7
Cc1ccccc1CN1CCN(Cc2ccccc2C(F)(F)F)CC1 | 0.7 | 0.199 | 0.1 | 31.2 | 90.7*
CCn1c(CSCc2ccc(C)cc2)nnc1SCC(=O)NCc1ccccc1 | 0.5 | -3.27 | 0.8 | 54.2* | 24.2
O=C(CC1CCCCC1)NCc1cn2ccsc2n1 | 0.5 | 0.129 | 0.6 | 52.8* | 37.0
CSCCC(NC(=O)C12CC3CC(CC(C3)C1)C2)C(=O)OCC(=O)c1ccc(Cl)cc1 (stereo not drawn) | 1 | -0.377 | 1 | -1.2 | 1.3
CCOC(=O)c1c(NC(NC(C)=O)C(Cl)(Cl)Cl)sc(C(C)=O)c1C (stereo not drawn) | 0.5 | -2.47 | 0.6 | 53.9* | 37.7
COc1ccc(C2=C(O)C(C)N(c3ccccc3)C2=N)cc1OC (stereo not drawn) | 1.3 | -0.0162 | 1.1 | -25.8 | -12.3
Cc1csc(SCC(=O)Nc2cc(S(=O)(=O)N3CCCC3)ccc2Cl)n1 | 0.5 | -0.575 | 0.7 | 53.5* | 31.0
COc1ccc(NC(=O)c2cccc(F)c2)cc1Cl | 1 | x | 0.5 | 2.0 | 49.0
CCOCCCNCc1ccc(OC)c(OC)c1 | 0.4 | 1.63 | 0.9 | 60.8* | 8.5
NC(=O)CSc1nc2c(sc3ccccc32)c(=O)n1CCCN1CCOCC1 | 1 | 1.48 | 0.8 | 4.7 | 16.3
CCN(CC(=O)Nc1ccc2c(c1)OCO2)Cc1nc2ccccc2c(=O)[nH]1 | 0.2 | 0.676 | 0.2 | 81.0* | 77.0*
CCCNS(=O)(=O)c1ccc(OCC(=O)N2CCOCC2)cc1 | x | 0.831 | x | x | x
COC1(OC)C(/C=C/c2ccc(Cl)cc2)C(C#N)(C#N)C1(OC)OC (stereo not drawn) | x | -1.4 | x | x | x
O=C(NCCn1cccc1)c1cccc2ccccc12 | 1.7 | 0.565 | 0.8 | -71.0 | 24.2
O=C(C1=C[C@@H](C2CC2)C[C@@H](OCCCCO)O1)N1CCN(Cc2ccc3c(c2)OCO3)CC1 | x | 0.49 | x | x | x
Cc1cc(C)cc(C(=O)O/N=C(\N)c2ccc(Br)cc2)c1 | 3.5* | 0.183 | 1.1 | -247.1 | -13.3
CN(C)C(=C(C#N)C#N)N1CCN(c2ccc(Cl)c(Cl)c2)CC1 | 0.4 | -0.523 | 0.4 | 64.3* | 56.0*
N#Cc1cnn(-c2nc(SCc3ccccc3)nc3sc4c(c23)CCCC4)c1N | 0.6 | -4.99* | 0.9 | 41.7 | 12.2
